Screens (PubChem)
An excerpt weighted towards active compounds, which were near 5.4% of everything screened.
p53 reactivator – re-activators of mutant p53; H1299 p53-A138V BP100-luciferase reporter, luminescence, 24 h; Potency, µM (titrated, usually from 92.2 µM), for inactives: at the highest dose activity change, positive = activation, hits mostly activators; 320,000 tested, 0.063% active; AID 504706; further: potency means the concentration at half of the fitted maximal effect; % of control where 0% means no effect; nearly all actives have a fitted effect of over 45% in size
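p53-null H1299 cells stably carrying temperature-sensitive p53-A138V and a BP100-luciferase reporter were pinned with compounds (4-point, 1:5 series) and held 24 hrs at 37 deg C. Luminescence was read 10 min after detection reagent.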
RORg inh – inhibitors of mouse ROR gamma transcriptional activity; AID 2551; Drosophila S2 Gal4-RORgamma UAS-luciferase reporter, 20 h; P51450; 310,000 tested, 5.4% active; Potency, µM (titrated, usually from 53.6 µM), for inactives: at the highest dose activity change, negative = inhibition, usual class: inhibitors; further: potency means the concentration at half of the fitted maximal effect; on the % scale 0 is the no-effect control and ±100 the full control effect; nearly all actives have a fitted effect of over 60% in size
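Read-out: Photinus luciferase luminescence; inhibitors lower reporter signal. Insect Schneider cells with Gal4-ROR gamma fusion under metallothionein promoter, UAS reporter; 700 uM final copper sulfate induction, 20 hr, ambient temperature.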
CtBP-E1A blk – inhibitors of CtBP/E1A interaction. activity change, % (concentration not given with the values). 340,000 tested, 0.49% active. AlphaScreen GST-E1A/His-CtBP binding, 1536-well; active compounds read low; in the data active means activity change below about -65%; inconclusive means mostly about -30% to -63%; further: on the % scale 0 is the no-effect control and ±100 the full control effect
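Protein mix (5X: 125 nM each GST-E1A, His-CtBP) was incubated with pinned compound 2 h at 37 deg C in dark, in 50 mM Tris pH 8.0 buffer with 300 mM NaCl. Glutathione donor and nickel acceptor beads followed; AlphaScreen signal read after 1 h.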
VP16 counter – counter-screen for ROR gamma inhibitors: Gal4-VP16 reporter | 310,000 tested, 3.5% active | Drosophila S2 Gal4-VP16 UAS-luciferase, luminescence, 20 h | AID 2546 | Potency, µM (top dose mostly 53.6 µM), without a hit: top-dose activity, negative = inhibition, hits mostly inhibitors;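 further: Gal4-VP16 expression switched on by copper sulfate through the metallothionein promoter; potency means the concentration at half of the fitted maximal effect; on the % scale 0 is the no-effect control and ±100 the full control effect; nearly all actives have a fitted effect of over 50% in size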
Six1-Eya2 blk – Six1/Eya2 interaction inhibition; Q15475+O00167; AlphaScreen GST-Six1/His-Eya2 binding, biochemical; active compounds read low; activity change, % (concentration not given with the values); 360,000 tested, 0.56% active; in the data active means activity change below about -65%; inconclusive means mostly about -30% to -63%; further: on the % scale 0 is the no-effect control and ±100 the full control effect
Target sequence (O00167 whole entry, looked up): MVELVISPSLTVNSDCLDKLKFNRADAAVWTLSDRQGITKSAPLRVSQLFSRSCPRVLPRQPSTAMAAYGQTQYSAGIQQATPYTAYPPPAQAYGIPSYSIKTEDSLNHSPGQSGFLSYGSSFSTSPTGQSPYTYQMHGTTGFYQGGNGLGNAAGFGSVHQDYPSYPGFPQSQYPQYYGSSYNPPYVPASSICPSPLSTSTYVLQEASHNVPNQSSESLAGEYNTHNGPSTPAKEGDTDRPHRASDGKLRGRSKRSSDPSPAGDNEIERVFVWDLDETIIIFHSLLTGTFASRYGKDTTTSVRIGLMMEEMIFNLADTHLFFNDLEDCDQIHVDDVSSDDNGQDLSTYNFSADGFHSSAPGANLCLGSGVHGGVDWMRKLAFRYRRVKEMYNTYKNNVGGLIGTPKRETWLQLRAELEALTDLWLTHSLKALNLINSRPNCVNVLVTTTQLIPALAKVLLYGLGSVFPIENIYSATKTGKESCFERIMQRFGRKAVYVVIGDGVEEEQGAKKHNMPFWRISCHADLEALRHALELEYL
Target sequence (Q15475 whole entry, looked up): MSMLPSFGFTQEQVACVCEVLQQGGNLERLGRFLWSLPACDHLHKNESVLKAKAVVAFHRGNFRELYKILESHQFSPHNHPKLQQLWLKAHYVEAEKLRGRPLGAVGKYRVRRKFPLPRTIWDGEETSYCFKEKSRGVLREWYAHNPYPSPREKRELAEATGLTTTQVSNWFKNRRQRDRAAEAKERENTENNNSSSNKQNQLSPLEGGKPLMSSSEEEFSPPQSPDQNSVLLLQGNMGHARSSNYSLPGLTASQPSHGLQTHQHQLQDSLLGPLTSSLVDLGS
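Homogeneous AlphaScreen proximity assay pairing GST-Six1 with His-tagged Eya2 (added as 5X mix: 250 nM and 500 nM) in 50 mM Tris pH 8.0, 300 mM NaCl, 1 mM TCEP. Glutathione donor and nickel acceptor beads; 1 h, 37 °C, dark.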
Numbers without * were called inactive; ? = inconclusive; · = not tested or not shown; [ ] = remark or other dose. Unless noted, the call rests on the fitted dose curve; in most records, active means well fitted curve in the direction sought with a large enough effect; inconclusive means small, poorly fitted or top-dose-only effect, or another doubt; inactive means no such curve, though single readings can be large; an effect the other way counts as inactive or inconclusive.

SMILES	p53 reactivator	RORg inh	CtBP-E1A blk	VP16 counter	Six1-Eya2 blk
CSc1n[nH]c(=O)n1-c1cccc(Cl)c1	4.7%	14.0%	5.3	-11.5%	3.5
COC(=O)C1=C(C)Nc2nc3ccccc3n2C1c1cc(OC)c(OC)c(OC)c1 (configuration not stated)	-8.1%	12.6µM*	4.5	-13.8%	1.2
CCC(C)c1ccc(NC(=S)NN2CCOCC2)cc1 (configuration not stated)	?	2.24µM*	6.4	4.47µM*	-0.2
CCCCn1c(-c2csc3ccccc23)n[nH]c1=S	-3.6%	7.94µM*	1.0	?	1.4
COCC(=O)N1CCC2(CCCN(c3ccccn3)C2)CC1	·	-12.6%	·	-0.2%	·
CCC(=O)Nc1ccc(-c2cc(-c3ccccc3)nc(-c3ccc(NC(=O)CC)cc3)n2)cc1	-7.0%	8.91µM*	5.1	7.08µM*	-0.8
Cc1ccc(Cl)cc1S(=O)(=O)N1CCC(C(=O)NC2CCN(Cc3ccccc3)CC2)CC1	6.3%	?	5.7	22.4µM*	0.7
Cc1c(O)c(O)cc2c1oc1c3ccccc3oc(=O)c21	·	7.08µM*	·	?	·
Cn1c(O)c(N=NC(=O)c2ccco2)c2ccccc21	4.5%	?	-13.3	?	-20.1
Cc1cc2n(n1)SC(Nc1ccc(F)cc1)N2 (configuration not stated)	7.9%	?	-1.3	?	3.5
CCC(c1nnnn1-c1ccc2c(c1)OCCO2)N1CCN(C)CC1 (configuration not stated)	·	·	8.3	·	2.8
O=C(CN1CCCc2ccccc21)N/N=C/c1ccccc1	?	-4.0%	-11.9	?	-11.0
CC(=O)c1cccc(NC(=O)/C=C/c2ccc([N+](=O)[O-])s2)c1	10.9%	10µM*	27.6	4.47µM*	-2.5
S=C(Nc1ccccc1Cl)NC1CC2CCCC(C1)N2C1CC1 (configuration not stated)	-1.7%	11.2µM*	·	-1.0%	5.8
CCn1c(O)c(N=NC(=S)NCC2CCCO2)c2ccccc21 (configuration not stated)	3.7%	0.282µM*	·	1.78µM*	-7.4
CC(=O)c1cccc(NC(=S)NC(=O)c2ccccc2)c1	?	8.91µM*	-8.3	?	0.6
COc1ccc(-n2c(COc3ccccc3)n[nH]c2=S)cc1	8.8%	7.08µM*	-1.3	-11.4%	0.6
CC(C)C[C@H](NC(=O)c1nc[nH]c1C(=O)N1CCC(C)CC1)C(=O)OC(C)(C)C	-1.7%	15.8µM*	-0.4	?	-3.8
Cc1ccc(/C=N/NC(=O)c2cccnc2)s1	10.2%	17.8µM*	-2.2	-81.0%	0.0
O=C(CCCOc1ccccc1)NC(=S)Nc1ccccc1	5.3%	10µM*	0.0	?	-0.8
COc1ccc(OC)c(C(=O)/C=C/c2ccccc2C(F)(F)F)c1	-8.1%	12.6µM*	-16.6	?	-8.4
COCCCC1CCN(C(=O)C2CCC(=O)N(Cc3cccc(F)c3)C2)CC1 (configuration not stated)	0.3%	11.6%	-4.3	-9.2%	17.4
Cc1cc(C)cc(-n2ncc3c2CCCC3NC(=O)CN2CCCCC2=O)c1 (configuration not stated)	·	·	-0.7	·	7.3
Cc1cccc(C)c1NCc1n[nH]c(=S)n1-c1ccccc1	-3.7%	2µM*	9.7	?	-2.8
O=C(O)/C=C/c1ccc(S(=O)(=O)NCc2cccnc2)cc1	-0.7%	7.7%	2.7	3.9%	0.0
SMILES	p53 reactivator	RORg inh	CtBP-E1A blk	VP16 counter	Six1-Eya2 blk
CCc1nnc(NC(=O)c2ccc(S(=O)(=O)N(CC)CC)cc2)s1	5.6%	-38.7%	-9.0	?	-0.3
COc1ccc(CCNC(=O)c2ccc(OC)c(OC)c2)cc1OC	·	-7.5%	-23.8	16.1%	-10.2
CN1/C(=C\C(=O)C(F)F)C(C)(C)c2ccccc21	?	21.8%	16.7	0.2%	10.4
CC(/C=N/NC(=O)c1ccncc1)=C\c1ccc(C(C)C)cc1	41.7%	-6.6%	2.3	-0.1%	-0.9
N#C/C(=C(/O)CN1CCCC1)c1nc(-c2ccccc2)cs1	14.5%	1.3%	-4.0	16.3%	-6.3
Cc1ccc2nc(NCCN)c3ncc(C)n3c2c1	·	-26.3%	·	?	·
CCCCCC(=O)Nc1ccc(-c2nnc3n2CCCCC3)cc1	11.8%	2.1%	5.2	6.0%	1.9
OC(c1ccc(F)cc1)c1nc(-c2cc3ccccc3o2)cs1 (configuration not stated)	·	·	8.4	·	0.8
S=C(NN=C(c1ccccc1)c1ccccn1)N(Cc1ccccn1)Cc1ccccn1	·	·	3.7	·	-94.0*
CC(NC(=O)COC(=O)c1ccc(Br)o1)c1ccccc1 (configuration not stated)	3.2%	·	-2.3	·	17.0
Cc1cnn(CCC(=O)NNC(=S)Nc2ccc(F)cc2)c1	-6.5%	0.447µM*	10.3	2.82µM*	1.8
CC(=O)Oc1ccc(/C=N/NC(=S)Nc2ccccc2)cc1	?	2µM*	-3.8	2.51µM*	-24.7
COc1ccc(-c2ccc(C(=O)NCc3ccc(N(C)C)cc3)c3occc23)c(C)c1	·	·	-66.3*	·	-65.0*
CC(=O)Nc1cccc(NC(=O)c2ccc(C)c([N+](=O)[O-])c2)c1	15.1%	-2.1%	-1.5	27.0%	-3.4
CCC(C)Nc1nc(SC(C(C)=O)C(C)=O)nc(N(C)C)n1 (configuration not stated)	-3.9%	12.6µM*	-2.3	?	-9.9
CCOC(=O)c1c(C)[nH]c(=S)c(C#N)c1-c1ccc(Cl)cc1	-2.0%	11.2µM*	·	?	1.6
Cc1cccc(C)c1OCCNC(=O)OCc1ccccc1	9.4%	30.8%	·	-2.7%	12.9
COc1ccccc1C(=O)NCCOc1ccc(C(C)(C)C)cc1	-83.4%	?	·	?	-9.5
Cc1c(-c2ccn[nH]2)cc(NC(=O)c2ccc(Cl)cc2)c(=O)n1N	-1.3%	12.1%	·	-0.2%	3.1
COc1ccc(C(=O)Nc2ccccn2)cc1S(=O)(=O)N1CCOCC1	5.7%	10.0%	1.8	8.6%	-0.1
Oc1ccccc1-c1cc(-c2ccccc2Cl)[nH]n1	·	4.47µM*	6.5	?	11.1
COc1ccc(-c2cc(=O)oc3cc(OC(C)C(=O)NCc4ccccn4)ccc23)cc1 (configuration not stated)	9.8%	8.1%	-9.6	-0.7%	-3.8
CN1CCN(C(=S)Nc2ccccc2Cl)CC1	-3.3%	-7.8%	0.5	3.6%	-4.9
Cc1sc2ncnc(Nc3ccccc3)c2c1C	-2.4%	0.5%	10.9	7.2%	3.0
CCCc1cc2c(n1CCc1ccc(Cl)cc1)C(C)C1CN(C(=O)c3ccccc3)C(C)(C(=O)OC)C21 (configuration not stated)	·	4.3%	·	-2.2%	·
Cc1nn(C)cc1S(=O)(=O)Nc1ccc(C(F)(F)F)cc1	-21.2%	28.3%	6.4	3.7%	-0.3
COc1ccccc1/C=C\C=N\n1c(-c2ccc(Cl)cc2)n[nH]c1=S	13.9%	1.58µM*	-2.9	?	-12.6
Clc1ccc2nc(-c3ccccc3)cn2c1	10.6%	11.2µM*	1.6	?	1.5
Cc1cnc(NC(=O)c2cccc(S(=O)(=O)N3CC(C)OC(C)C3)c2)s1 (configuration not stated)	-2.2%	21.7%	·	-0.7%	-0.8
